In the library only some 7.4% were active in any assay of this set; here they are far more common.
FLuc modulator: inhibits or activates purified firefly luciferase, miR-21 counter-screen; purified FLuc, Km substrates, luminescence inhibition; AID 588342; Potency, µM (titrated, usually from 57.5 µM), usual class: inhibitors; 360,000 tested, 6.9% active; also: nearly all actives have a fitted effect of over 55% in size
Target sequence (P08659 whole entry, looked up): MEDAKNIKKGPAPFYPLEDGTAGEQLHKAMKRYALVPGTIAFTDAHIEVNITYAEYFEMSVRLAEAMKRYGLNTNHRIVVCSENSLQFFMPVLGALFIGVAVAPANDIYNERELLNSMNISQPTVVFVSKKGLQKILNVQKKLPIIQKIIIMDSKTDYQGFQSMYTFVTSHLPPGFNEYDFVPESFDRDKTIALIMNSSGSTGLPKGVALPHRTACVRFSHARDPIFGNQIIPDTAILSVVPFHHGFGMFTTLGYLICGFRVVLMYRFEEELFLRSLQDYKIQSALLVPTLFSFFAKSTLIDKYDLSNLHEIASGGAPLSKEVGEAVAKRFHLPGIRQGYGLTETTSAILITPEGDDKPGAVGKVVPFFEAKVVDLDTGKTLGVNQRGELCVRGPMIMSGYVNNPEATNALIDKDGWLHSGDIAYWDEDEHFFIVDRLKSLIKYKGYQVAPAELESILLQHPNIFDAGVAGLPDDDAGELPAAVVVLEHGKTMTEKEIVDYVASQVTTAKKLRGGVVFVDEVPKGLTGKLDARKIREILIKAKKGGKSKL
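Purified P. pyralis luciferase, 10 nM final, with Km-level 10 uM D-luciferin and 10 uM ATP in 50 mM Tris acetate pH 7.5, 10 mM Mg acetate, 0.01% Tween-20, 0.05% BSA; 6-point qHTS titration about 60 µM downward; luminescence read.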
SMN2 splice up: enhancers of SMN2 splice variant expression. HEK293 SMN2-luciferase splicing reporter, luminescence, 30-36 h. Potency, µM (top dose mostly 46.1 µM), hits mostly activators. 210,000 tested, 2.8% active; also: nearly all actives have a fitted effect of over 55% in size
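HEK293 cells carry an SMN2 minigene-luciferase reporter in which exon 7 inclusion puts luciferase in frame. Cells were seeded at 2000 cells/well, attached for 10-12 hours, then exposed to compounds for 30-36 hours at 37C before ONE-Glo luminescence.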
ELG1 genotoxic: inducers of genotoxicity in HEK293T ELG1-luciferase cells; HEK293T ELG1-luciferase reporter, luminescence, 16 h; Potency, µM (titrated, usually from 46 µM), most hits filed as activators; 330,000 tested, 1.3% active; AID 504466; also: nearly all actives have a fitted effect of over 60% in size
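DMSO vehicle served as control against compound-treated ELG1-luciferase HEK293T cells; exposure lasted 16 hr at 37 °C and 5% CO2, followed by ONE-Glo luminescence detection after 30 min.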
NPC1 promoter act: activates the NPC1 promoter; Huh7 NPC1 promoter luciferase reporter, 24 h; Potency, µM (highest dose often 9.22 µM), actives largely listed as activators; 320,000 tested, 2.4% active; AID 485313; also: nearly all actives have a fitted effect of over 60% in size
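Luminescence read-out of NPC1 promoter-driven luciferase in stably transfected Huh7 cells; compounds delivered in DMSO and left 24 h at 37C, 5% CO2, qHTS titration format.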
Rab9 prom act: activators of Rab9 promoter; Huh7 Rab9 promoter-luciferase reporter, luminescence, 24 h; Potency, µM (series often up to 9.22 µM), actives largely listed as activators; 320,000 tested, 2.8% active; also: nearly all actives have a fitted effect of over 60% in size
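Rab9 promoter-driven luciferase in stably transfected Huh7 cells; 1500 cells/well rested 2 h, exposed to compound in DMSO for 24 h at 37 °C, 5% CO2. Luminescence read 10 min after adding luciferase reagent at ambient temperature.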
Of the large screens only hits and unclear results are named; the others gave an inactive call. Calls follow the shape of the dose curve; as a rule, active = well fitted curve in the direction sought with a large enough effect; inconclusive = small, poorly fitted or top-dose-only effect, or another doubt; inactive = no such curve, though single readings can be large; an effect the other way counts as inactive or inconclusive.

O=C(O)Cn1c(=O)c2c3c(sc2n(Cc2ccc(Cl)cc2Cl)c1=O)CCCC3	none (no result: SMN2 splice up)
O=C(COc1ccc(F)cc1)Nc1ccc2c(c1)OCCO2	FLuc modulator 5.4µM, ELG1 genotoxic inconclusive, NPC1 promoter act 2.8µM, Rab9 prom act 4µM (no result: SMN2 splice up)
CC/C(=N\NC(=O)c1c[nH]c2ccccc12)c1cccs1	FLuc modulator 5.36µM, SMN2 splice up 17.8µM, ELG1 genotoxic inconclusive, NPC1 promoter act 2.82µM, Rab9 prom act 2.82µM
COC(=O)C(C)NC(=O)c1ccc(C(C)(C)C)cc1 (stereo unspecified)	FLuc modulator 19µM, SMN2 splice up inconclusive
Cc1cc(-c2ccc(Cl)cc2)n2nc(C)cc2n1	none (no result: SMN2 splice up)
CCc1noc(C)c1C(=O)NNC(=O)COc1ccc(Br)cc1	none (no result: SMN2 splice up)
Cc1cccc(CSc2ncc(Cl)c(C(=O)Nc3sc4c(c3C#N)CCCC4)n2)c1	none (no result: ELG1 genotoxic, NPC1 promoter act, Rab9 prom act)
O=C1CC(SC(=NCc2ccc3c(c2)OCO3)Nc2ccccc2)C(=O)N1 (stereo unspecified)	none
O=C(N/N=C/C(Cl)=C/c1ccccc1)c1ccccn1	FLuc modulator 4.78µM, SMN2 splice up 12.6µM, ELG1 genotoxic inconclusive, NPC1 promoter act 3.98µM, Rab9 prom act 1.78µM
COC(=O)c1sccc1NC(=O)c1cc2c(s1)CCCC2	FLuc modulator 8.5µM, Rab9 prom act inconclusive
COC(=O)c1ccc(CNC(=O)Cn2cnc3c(OCc4ccccc4)ncnc32)cc1	none (no result: FLuc modulator, SMN2 splice up, NPC1 promoter act, Rab9 prom act)
COc1ccc(NC(=S)NCCCCCC(=O)C[N+](=O)[O-])cc1	none
CC(=O)N1CCCc2cc(S(=O)(=O)N3CCCC(C(=O)Nc4cccc(C)c4)C3)ccc21 (stereo unspecified)	none (no result: SMN2 splice up)
CSCc1ccc(C(=O)Nc2ccc(C(N)=O)cc2)cc1	FLuc modulator 5.4µM, SMN2 splice up 11µM, ELG1 genotoxic 15µM, NPC1 promoter act 2µM, Rab9 prom act 2.8µM
CCN1CCN(C(=O)NC2CC(=O)N(c3ccc(OC)cc3)C2)CC1 (stereo unspecified)	none
COc1ccc(N(CC(=O)N/N=C/c2ccc3c(c2)OCO3)S(=O)(=O)c2ccccc2)cc1	none
COc1ccc(/C=N/Nc2nc(Nc3ccccc3)nc(N3CCCCC3)n2)cc1OC	FLuc modulator 1.1µM, NPC1 promoter act inconclusive, Rab9 prom act inconclusive
COc1cccc(CNC(=O)C(C)n2c(=O)cc(-c3ccccc3)c3c(C)nn(C)c32)c1 (stereo unspecified)	none (no result: SMN2 splice up, ELG1 genotoxic, NPC1 promoter act, Rab9 prom act)
COc1cccc(-c2cc(C(=O)NCC3CCCO3)c3cc(Br)cc(C)c3n2)c1 (stereo unspecified)	FLuc modulator 2.7µM, ELG1 genotoxic inconclusive (no result: SMN2 splice up)
O=C(Nc1cccc(F)c1)N1CCCC2(CCNCC2)C1	none (no result: FLuc modulator, ELG1 genotoxic, NPC1 promoter act, Rab9 prom act)
COC(=O)C(Cc1ccc(O)cc1)N1Cc2ccccc2C1=O (stereo unspecified)	FLuc modulator 15µM, ELG1 genotoxic inconclusive, NPC1 promoter act 4µM, Rab9 prom act 1.8µM (no result: SMN2 splice up)
O=C(N/N=C/C(Br)=C/c1ccccc1)c1cnccn1	FLuc modulator 6.01µM, ELG1 genotoxic inconclusive, Rab9 prom act 3.55µM (no result: SMN2 splice up)
COc1cccc(-c2ccc(-c3noc(-c4cccs4)n3)c(OC)n2)c1	FLuc modulator 11µM, ELG1 genotoxic inconclusive (no result: SMN2 splice up)
COc1ccccc1C(=O)Nc1ccc2c3c(cccc13)CC2	FLuc modulator 5.36µM, NPC1 promoter act inconclusive, Rab9 prom act inconclusive (no result: SMN2 splice up)
CCOc1ccccc1Nc1nnc(SCC(=O)NC2CCS(=O)(=O)C2)s1 (stereo unspecified)	none (no result: FLuc modulator, SMN2 splice up, NPC1 promoter act, Rab9 prom act)
Cc1sc2c(c1C)CN(Cc1ccncc1)CN2C(=O)c1ccco1	FLuc modulator inconclusive
CCOC(=O)c1sc(N2C(=O)c3oc4ccc(F)cc4c(=O)c3C2c2cccc(OC)c2)nc1C (stereo unspecified)	none (no result: ELG1 genotoxic, NPC1 promoter act, Rab9 prom act)
COc1ccc(NC(=O)C2=Cc3ccccc3OC2)cc1	FLuc modulator 1.5µM, SMN2 splice up 7.9µM, ELG1 genotoxic 0.52µM, NPC1 promoter act 0.4µM, Rab9 prom act 0.56µM
COc1ccc(CNc2nccs2)cc1OC	none (no result: SMN2 splice up)
O=S(=O)(Nc1cccc(-c2ccc(N3CCCC3)nn2)c1)c1ccccc1C(F)(F)F	FLuc modulator 17µM (no result: SMN2 splice up, ELG1 genotoxic, NPC1 promoter act, Rab9 prom act)
COc1ccc([C@]23Cc4ccccc4C(O2)c2c(c4ccc(OC)cc4oc2=O)O3)cc1	FLuc modulator 3.1µM (no result: SMN2 splice up, ELG1 genotoxic)
CCS(=O)(=O)Nc1cc(-c2nc3cccnc3s2)ccc1C	FLuc modulator 9.5µM, SMN2 splice up 11µM, ELG1 genotoxic 2.9µM, NPC1 promoter act 3.5µM
CC(=O)Nc1ccc(-c2cc3ccccc3o2)cc1	FLuc modulator 3µM, SMN2 splice up 11µM, ELG1 genotoxic inconclusive, NPC1 promoter act 2.2µM, Rab9 prom act 3.2µM
O=C(N/N=C/c1ccc(-c2ccc(Cl)c(C(=O)O)c2)o1)c1cc2c(ccc3ccccc32)o1	FLuc modulator 21µM (no result: SMN2 splice up)
C#CCn1c(S(=O)(=O)Cc2ccc(C)cc2)nc(-c2ccccc2)c1-c1ccccc1	none
Cn1cccc1/C=C1\SC(=S)N(NC(=O)c2ccccc2O)C1=O	none (no result: SMN2 splice up)

Compound activity: PubChem BioAssay, National Center for Advancing Translational Sciences (NCATS)
